In PubChem BioAssay (NCI) one finds growth data, which are given here for 40 compounds.

The panel holds about 83,000 compounds, 20% with a hit somewhere; the sample as a whole holds those more often.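 Compound tested at a single concentration for 48 hours in 96-well plates; a percent growth value below 10 was scored as active.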 Unmarked numbers belong to inactive results. The source made the active and inactive calls.

The test system of this assay is OVCAR-5 ovarian. Put plainly: NCI-60 one-dose screen, 48 h (100 = growth as untreated, 0 = no growth, -100 = all killed). The settings on record: 10 µM unless noted. Here is the method: Growth inhibition of the OVCAR-5 human tumor cell line is measured as a screen for anti-cancer activity. Cells are grown in 96 well plates and exposed to the test compound for 48 hours. Compounds are tested at a single concentration, which is 10^-5 M for most compounds. The reported endpoint is percent growth (GI% or GIPRCNT), where numbers from 0 - 100% represent growth inhibition, and numbers from -100% - 0 represent cell death. For example, a value of 40 represents 60% growth inhibition. A value of 0 means no net growth occurred over the course of the experiment. A value of -40 indicates 40% of cells at the beginning of the experiment died by the end of the experiment. A value of -100 means all cells are dead at the end of the experiment.
NCI-60 Human Tumor Cell Lines Screen was performed using the standard one-dose NCI protocol, which is described in more detail at https://dtp.cancer.gov/discovery_development/nci-60/default.htm.
Compounds with GIPRCNT values below 10 were considered active. Activity score was based on GIPRCNT using the following formula: […]
Score is 0 for GIPRCNT values of 100 or above, 50 for GIPRCNT values of 0, and 100 for GIPRCNT values of -100.
With `NC(=O)OCC(CO)(c1ccccc1)c1ccccc1`, the growth was 95.3%.

`CCC(C)[C@H]1O[C@]2(C=C[C@@H]1C)C[C@@H]1C[C@@H](C/C=C(\C)[C@@H](OC3C[C@H](OC)C(O[C@H]4C[C@H](OC)[C@@H](O)[C@H](C)O4)[C@H](C)O3)[C@@H](C)/C=C/C=C3\CO[C@@H]4[C@H](O)C(C)=C[C@@H](C(=O)O1)[C@]34O)O2` (stereo not given in full): the growth is -31.8% (active).

Take `Cc1cccc(N=C2c3cc([N+](=O)[O-])ccc3-c3c2cc([N+](=O)[O-])cc3[N+](=O)[O-])c1`: the growth is 99.4%.

For `OC1CCCCC1N1CCC(c2ccccc2)CC1` (stereo not given), the growth was 107%. Regarding `c1ccc2nc(OCCN3CC3)ccc2c1`, the growth was 86.2%.

In the case of `C[C@]12CC[C@H]3[C@@H](C[C@@H]4N=C(c5ccc(O)cc5)S[C@@]45C[C@H](O)CC[C@]35C)[C@@H]1CC[C@@H]2O`, the growth is 106%. Regarding `O=S(=O)(F)c1ncnc2nc[nH]c12`, the growth is 90.7%.

Consider `CC[C@]12C=CCN3CC[C@@]4(c5ccc(OC)cc5N(C)[C@H]4[C@@](O)(C(=O)OC)[C@@H]1OC(=O)CCCN1CCN(CCCC(=O)O[C@@H]4[C@]5(CC)C=CCN6CC[C@@]7(c8ccc(OC)cc8N(C)[C@H]7[C@@]4(O)C(=O)OC)[C@@H]65)CC1)[C@@H]32`, for which the growth is -87.8% (active). For the compound `S=P(Nc1ccccc1)(Nc1ccccc1)c1ccccc1`, the growth is 99.6%. On to `N#CC1c2ccccc2C=CN1C(=O)c1ccc(N(CCCl)CCCl)cc1` (stereo not given), for which the growth is 98.6%. For the compound `CNC(=O)O/N=C(/C)c1ccc(Cl)cc1`, the growth was 111%. Take `CC(=O)O[C@H]1C[C@H](O[C@H]2[C@@H](O)C[C@H](O[C@H]3[C@@H](O)C[C@H](O[C@H]4CC[C@@]5(C)C(CCC6C5C[C@@H](O)[C@]5(C)[C@@H](C7=CC(=O)OC7)CC[C@]65O)C4)O[C@@H]3C)O[C@@H]2C)O[C@H](C)[C@H]1O[C@@H]1O[C@H](CO)[C@@H](O)[C@H](O)[C@H]1O` (stereo not given in full): the growth is -86.1% (active).

With `CC(=O)O[C@@H]1C2=C(C)C3(CC3)[C@@](C)(O)C(=O)C2=C[C@@]1(C)CO`, the growth was 4.7% (active). Next, `C[C@]12CC[C@@H]3C4=C(CC[C@H]3[C@@H]1CC[C@@H]2O)CC(=O)CC4`: -62.7% (active); `[O]=[Sn]([CH]1CCCCC1)[CH]1CCCCC1`: -97.1% (active); `C[C@@H]1O[C@@H](O[C@H]2CC[C@@]3(C)[C@H](CCC4[C@@H]3C(O)C[C@]3(C)[C@@H](c5ccc(=O)oc5)CC[C@]43O)C2)[C@H](O)[C@H](O)[C@H]1O` (stereo not given in full): -92% (active).

Turning to `O=C(Nc1ccc(S(=O)(=O)F)cc1)Oc1ccccc1`, the growth is 102%. On to `CCOCC1(CCc2ccccc2)C(=O)NC(=S)NC1=O`, for which the growth was 107%. In the case of `C/C(=C\c1cc(C(F)(F)F)n(-c2ccc(N)cc2)n1)[C@@H]1C[C@@H]2O[C@]2(C)CCC[C@H](C)[C@H](O)[C@@H](C)C(=O)C(C)(C)[C@@H](O)CC(=O)O1`, the growth was 14.7%. Take `CC(C)(C)NCC(O)c1ccccc1Cl` (stereo not given): the growth is 11%. Regarding `O=[As]c1ccc(C(=O)c2ccc(Oc3ccccc3)cc2)cc1` (stereo not given), the growth is -95.4% (active). Next, `c1ccc(CCN2CCCCC2Cc2ccccc2)cc1` (stereo not given): 83%; `c1cnc2c(c1)ccc1ncccc12`: 148%; `COc1ccc(C2SCC(=O)Nc3c2c(C)nn3-c2nc3ccc(C)cc3s2)cc1O` (stereo not given): 67.2%. For `COc1ccc(C(c2ccc(OC)cc2)C(Cl)(Cl)Cl)cc1` the value was 91.9%; for `COc1ccc2c(c1)NC1=C(C(=O)OC1)C2c1cc(OC)c(OC)c(OC)c1` (stereo not given), 36.1%.

In the case of `CC(=O)C1C(=O)N(C)C(=O)N(C)C1=O`, the growth is 99.7%.

With `CCCCOC(=O)c1ccccc1C(=O)O.CCCCOC(=O)c1ccccc1C(=O)O.[Cu+2]`, the growth is 126%.

As for `CCC(/C=C(C)/C=C/C(=O)c1c(O)c(-c2ccc(O)cc2)c[nH]c1=O)CO` (stereo not given), the growth is 134%. Regarding `CCC1CN1P(=O)(OCCOC)N1CC1CC` (stereo not given), the growth was 103%. For `CN(C)P1(N(C)C)=NP(N(C)C)(N(C)C)=NP(N(C)C)(N(C)C)=N1`, the growth was 104%. For `CN(Cc1cccnc1)N=O`, the growth is 99.8%. For `C=CCc1ccc(OC(=O)Cc2ccccc2)c(OC)c1` the value was 110%; for `CC1(C)N=C(N)N=C(N)N1c1ccc(CCC(=O)Nc2cccc(S(=O)(=O)F)c2)cc1`, 91.2%. Regarding `CC[C@@]1(C2O[C@@H](C3O[C@@](O)(CC)[C@H](C)C[C@@H]3C)C[C@@H]2C)CC[C@H]([C@]2(C)CCC3(C[C@H](O)[C@@H](C)[C@@H]([C@H](C)[C@@H](OC)[C@H](C)C(=O)O)O3)O2)O1` (stereo not given in full), the growth was 43.9%. For `COc1c(O)c2c3c(c1OC)-c1ccccc1CC3N(C)CC2` (stereo not given) the value was 109%; for `[Cl][Hg][n]1cnc2c(Cl)c(Cl)c(Cl)cc21`, 132%. As for `O=C(c1cccs1)C1NO[N+]([O-])=C1c1cccs1` (stereo not given), the growth is 114%. For `CC(=O)[O][Hg][CH2]C1(C)COC(C)([CH2][Hg][O]C(C)=O)CO1` (stereo not given) the value was 114%. For `CC(=O)[O][Hg][c]1nc2c(c(=O)n(C)c(=O)n2C)n1C`, the growth was 117%.
